Reference: PubChem BioAssay (NCI)
Compounds without any hit were thinned out: in the full panel of roughly 79,000, 15% have a hit. Values without a mark were called inactive. Active and inactive are the calls of the source. No stated cut-off is given here; in the data, active means growth inhibition above about 70%; inactive means the rest.

Experiments:
[1] = NCI Yeast Anticancer Drug Screen. Data for the rad52 strain (AID 147);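 further: 0% = growth of vehicle-treated control cultures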; settings: S. cerevisiae rad52 mutant growth inhibition, hits give high values
Method in brief: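 Screen used a yeast mutant impaired in DNA repair. After compound exposure, growth was measured. Values reflect inhibition compared with vehicle-treated cells.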

[2] = NCI Yeast Anticancer Drug Screen. Data for the wt1 strain (AID 149);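 further: 0% = growth of vehicle-treated wt1 cultures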; settings: S. cerevisiae wt1 strain (SPY 50644) growth inhibition, hits give high values
Method in brief: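 wt1 strain grown with compound or vehicle; inhibition taken from the growth difference.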

[3] = NCI Yeast Anticancer Drug Screen. Data for the rad50EPP+ strain (AID 151);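 further: 0% = growth of vehicle-treated control cultures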; settings: S. cerevisiae rad50 mutant strain, hits give high values
Method in brief: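 Exposing the rad50EPP+ strain to each compound, growth was compared with vehicle-only cultures to give inhibition.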

[4] = NCI Yeast Anticancer Drug Screen. Data for the mgt1 strain (AID 153); settings: S. cerevisiae mgt1 mutant growth inhibition, hits give high values
Method in brief: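 Genetically defined yeast (mgt1) treated with compound; inhibition of growth expressed against vehicle-treated controls.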

[5] = NCI Yeast Anticancer Drug Screen. Data for the rad50 strain (AID 155);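 further: 0% = growth of vehicle-only cultures of the same strain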; settings: S. cerevisiae rad50 strain growth inhibition, hits give high values
Method in brief: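 DNA repair mutant yeast, compound exposure, growth read-out; inhibition is taken relative to vehicle.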

[6] = NCI Yeast Anticancer Drug Screen. Data for the mec2-1 strain (AID 157); settings: S. cerevisiae mec2-1 strain, hits give high values
Method in brief: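 Readout is yeast growth inhibition, normalised to vehicle-treated controls, in the mec2-1 strain exposed to compound.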

[7] = NCI Yeast Anticancer Drug Screen. Data for the rad14 strain (AID 159);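 further: 0% = growth of vehicle-treated control cultures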; settings: S. cerevisiae rad14 strain growth inhibition, hits give high values
Method in brief: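 DNA repair-defective yeast, compound-exposed; % growth inhibition derived by comparison with vehicle-treated controls.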

[8] = at 5.0 µM (retest, dose inferred, filed as 0.5)
[9] = at 50.0 µM (retest, dose inferred, filed as 5.0)

Compound: CCS(=O)(=O)[O][Sn]([CH2]C)([CH2]C)[O]S(=O)(=O)CC
- growth inhibition ([1]; at 1.2 µM): -49%
- growth inhibition ([1]; at 3.7 µM): -43%
- growth inhibition ([1]; at 11.0 µM): -29%
- growth inhibition ([1]; at 33.0 µM): -15%
- growth inhibition ([1]; at 100.0 µM): 50%
- growth inhibition ([2]; at 1.2 µM): -47%
- growth inhibition ([2]; at 3.7 µM): -43%
- growth inhibition ([2]; at 11.0 µM): -39%
- growth inhibition ([2]; at 33.0 µM): -25%
- growth inhibition ([2]; at 100.0 µM): 61%
- growth inhibition ([3]; at 1.2 µM): -47%
- growth inhibition ([3]; at 3.7 µM): -43%
- growth inhibition ([3]; at 11.0 µM): -51%
- growth inhibition ([3]; at 33.0 µM): -33%
- growth inhibition ([3]; at 100.0 µM): -35%
- growth inhibition ([4]; at 1.2 µM): -3%
- growth inhibition ([4]; at 3.7 µM): -1%
- growth inhibition ([4]; at 11.0 µM): 1%
- growth inhibition ([4]; at 33.0 µM): 18%
- growth inhibition ([4]; at 100.0 µM): 61%
- growth inhibition ([5]; at 1.2 µM): -4%
- growth inhibition ([5]; at 3.7 µM): -19%
- growth inhibition [5, 8]: 21%
- growth inhibition ([5]; at 11.0 µM): 2%
- growth inhibition ([5]; at 33.0 µM): -14%
- growth inhibition [5, 9]: 68%
- growth inhibition ([5]; at 50.0 µM): 48.5%
- growth inhibition ([5]; at 100.0 µM): 56%
- growth inhibition ([6]; at 1.2 µM): -5%
- growth inhibition ([6]; at 3.7 µM): 3%
- growth inhibition [6, 8]: 6%
- growth inhibition ([6]; at 11.0 µM): 3%
- growth inhibition ([6]; at 33.0 µM): 23%
- growth inhibition [6, 9]: 85% (active)
- growth inhibition ([6]; at 50.0 µM): 77% (active)
- growth inhibition ([6]; at 100.0 µM): 69%
- growth inhibition ([7]; at 1.2 µM): -2%
- growth inhibition ([7]; at 3.7 µM): 4%
- growth inhibition ([7]; at 11.0 µM): 4%
- growth inhibition ([7]; at 33.0 µM): 10%
- growth inhibition ([7]; at 100.0 µM): 34%
